Screens deposited in PubChem by National Center for Advancing Translational Sciences (NCATS).
VACV mCherry inh: inhibitors of vaccinia virus infection (mCherry reporter signal); Vaccinia virus mCherry reporter infection, fluorescence; Potency, µM (doses to about 36.5 µM), inactives show top-dose activity change, negative = inhibition, usual class: inhibitors; AID 720579; hit rate 0.63% among 310,000; calls by dose curve; tested in A549 cells; further: nearly all actives have a fitted effect of over 35% in size
VACV Venus inh: vaccinia inhibition (Venus reporter); AID 720580; Potency, µM (highest dose often 36.5 µM), for the others: top-dose activity change, negative = inhibition, hits mostly inhibitors; Vaccinia virus Venus reporter expression, fluorescence; hit rate 0.46% among 330,000; calls by dose curve; tested in A549 cells; further: nearly all actives have a fitted effect of over 30% in size
AmpC inh no detg: inhibitors of E. coli AmpC beta-lactamase without detergent; P00811; AmpC nitrocefin hydrolysis, absorbance 480 nm, 0.0001% Triton; Potency, µM (series often up to 57.1 µM), for the others: top-dose activity change, negative = inhibition, most hits filed as inhibitors; hit rate 0.52% among 330,000; AID 485341;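 further: plate controls were no compound for no effect and no enzyme for full effect; nearly all actives have a fitted effect of over 20% in size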
Target sequence (P00811 whole entry, looked up): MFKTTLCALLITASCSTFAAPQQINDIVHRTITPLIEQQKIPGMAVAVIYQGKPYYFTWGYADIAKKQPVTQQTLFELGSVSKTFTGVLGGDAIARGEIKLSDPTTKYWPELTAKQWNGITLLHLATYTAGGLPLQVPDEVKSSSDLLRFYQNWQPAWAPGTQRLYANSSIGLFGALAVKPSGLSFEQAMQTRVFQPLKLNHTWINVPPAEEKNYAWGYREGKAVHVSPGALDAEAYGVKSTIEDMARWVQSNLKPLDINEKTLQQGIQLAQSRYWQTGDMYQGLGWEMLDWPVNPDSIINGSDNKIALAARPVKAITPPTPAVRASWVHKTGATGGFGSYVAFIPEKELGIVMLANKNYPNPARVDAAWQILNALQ
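AmpC (5.3 nM in the dispensed reagent) in 20 mM phosphate pH 7.0 with 0.01% (detergent screen) or 0.0001% Triton X-100 was preincubated with compounds for 15 min at room temperature. Nitrocefin was then added from an 800 uM solution, and hydrolysis was followed at 480 nm.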
AmpC inh detg: inhibitors of E. coli AmpC beta-lactamase with detergent | P00811 | AmpC hydrolysis of nitrocefin, absorbance 480 nm, 0.01% Triton | Potency, µM (highest dose often 114 µM), for the others: top-dose activity change, negative = inhibition, most hits filed as inhibitors | hit rate 0.041% among 370,000 | AID 485294;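 further: 0% = no-compound wells and -100% = no-enzyme wells; nearly all actives have a fitted effect of over 25% in size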
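AmpC (5.3 nM in the dispensed reagent) in 20 mM phosphate pH 7.0 with 0.01% (detergent screen) or 0.0001% Triton X-100 was preincubated with compounds for 15 min at room temperature. Nitrocefin was then added from an 800 uM solution, and hydrolysis was followed at 480 nm.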
* marks the source's active call; other numbers are inactive results; i = inactive; u = inconclusive; x = no result shown; ! = not confirmed by another sample; [ ] = another dose, or the depositor's remark. Only some compounds are listed: those with a hit (about 1.1% of all), similar ones and a draw of the others. Unless noted, the call rests on the fitted dose curve; in most records, active means well fitted curve in the direction sought with a large enough effect; inconclusive means small, poorly fitted or top-dose-only effect, or another doubt; inactive means no such curve, though single readings can be large; an effect the other way counts as inactive or inconclusive. Unless noted, on the % scale 0 is the no-effect control and ±100 the full control effect; potency means the concentration at half of the fitted maximal effect.

SMILES	VACV mCherry inh	VACV Venus inh	AmpC inh no detg	AmpC inh detg
O=C(NCCN1Cc2ccccc2OC(c2ccccc2F)C1)c1cncs1 (stereo not drawn)	-17%	2%	x	x
CCCC(=O)NC(c1ccc(C)cc1)c1ccc2cccnc2c1O (stereo not drawn)	u	u	-27%	6%
S=C(NN=Cc1ccccn1)N(Cc1ccccn1)Cc1ccccn1	5.6µM*	u	x	x
O=C(NCc1ccccn1)c1cnn(-c2nccc(-c3cccs3)n2)c1C1CC1	i	-25%	x	x
CC1CCN(C(=O)C(Cc2ccccc2)n2cccc2)CC1 (stereo not drawn)	28%	4%	10µM*	u
COc1ccc(CN2CCOc3ccc(CN4CCC(Oc5cccnc5)CC4)cc3C2)c(F)c1	-10%	-28%	x	x
CCc1ccc(Nc2n[n+](-c3ccccc3)c(-c3ccc(N(CC)CC)cc3)s2)cc1	u	11µM*	5%	-7%
O[C@@H](c1cc(C(F)(F)F)nc2c(C(F)(F)F)cccc12)[C@H]1CCCCN1	u	u	9%	u
COc1cc(=O)n2c(c1C(=O)N(C)Cc1nonc1C)CCN(Cc1cccc(Cl)c1)CC2	-9%	0%	x	x
CNC[C@H](CC1CCCCC1)NC[C@H](CO)NCCc1cccc(C(F)(F)F)c1	u	20µM*	113%	u
Oc1c(C(Nc2cccnc2)c2ccccc2F)ccc2cccnc12 (stereo not drawn)	10µM*	u	x	x
O=c1nc(Nc2cccc(Cl)c2)oc2cc(Cl)oc(=O)c12	u	u	10µM*	-1%
Cn1nnnc1Sc1ccc([N+](=O)[O-])cc1Cl	10µM*	u	-23%	-2%
O=C(N/N=C/c1ccccc1O)C1CC(=O)N(c2ccc(F)cc2)C1 (stereo not drawn)	14µM*	u	-24%	3%
C=C(C(=O)c1ccccc1)C(CC(=O)c1ccccc1)c1ccccc1 (stereo not drawn)	13µM*	u	-37%	-2%
C[C@@H]1CN(Cc2ccc3c(c2)CN(Cc2cccc4cccnc24)CCO3)C[C@H](C)O1	-7%	-1%	x	x
CCCC(=O)NC(c1ccccc1OC)c1ccc2cccnc2c1O (stereo not drawn)	10µM*	u	-2%	0%
CCOc1ccc2nc(NC(=O)c3ccccn3)sc2c1	7.9µM*	u	-7%	-8%
CC1OC(O[C@H]2C[C@@H](O)[C@]3(CO)[C@H]4[C@H](O)C[C@]5(C)[C@@H](C6=CC(=O)OC6)CC[C@]5(O)[C@@H]4CC[C@]3(O)C2)C(O)C(O)C1O (stereo partly drawn)	u	0.0035µM*	x	x
C/C(=N\NC(=O)c1ccccc1OCc1ccc(F)cc1)c1ccccn1	x	x	8%	-4%
O=C(Nc1ccc(-c2nc3ccccc3[nH]2)cc1)c1ccco1	3%	-7%	-42%	0%
Cc1csc(C(C)N(C)C(=O)c2cnn(-c3nccc(-c4cc(C)sc4C)n3)c2C)n1 (stereo not drawn)	-14%	-5%	x	x
CC(=O)NC(=S)Nc1ccc(NC(=O)c2cccs2)cc1	-6%	-13%	-8%	-15%
COc1cccc(CN2CCC3(CCC(CNC(=O)c4cc(C)nn4C)O3)CC2)c1OC (stereo not drawn)	-4%	1%	x	x
CCCCCCCCCCCCCCCC[n+]1ccc(C)cc1	u	28µM*	x	x
SMILES	VACV mCherry inh	VACV Venus inh	AmpC inh no detg	AmpC inh detg
CCCC(=O)Nc1nc(-c2ccc3c(c2)OCCO3)cs1	i	-15%	11µM*	u
NC(=S)N/N=C/c1ccc(-c2cc(Cl)ccc2Cl)o1	3.2µM*	3.2µM*	-47%	u
Cc1ccc(C(=O)CC(=O)COc2ccc(Cl)cc2C)cc1	i	-8%	2.2µM*	u
O=[N+]([O-])c1ccc(O)c(C=NN2CCCCC2)c1	i	-3%	x	x
O=c1cc(-c2ccc(F)cc2)[nH][nH]1	-4%	3%	-39%	-14%
CCOC(=O)C1CCN(C(c2cccc(OC)c2)c2sc3nc(C)nn3c2O)CC1 (stereo not drawn)	i	-9%	10µM*	u
CCOC(=O)c1sc(NC(=O)C(C)(C)C)cc1C	-2%	-16%	10µM*	u
CCN1CCc2c(sc(NC(=S)NC(=O)c3cccc(F)c3)c2C(N)=O)C1	i	-7%	x	x
COc1ccc(/C=N/NC(=S)Nc2ccccc2)cc1COc1ccc(F)cc1F	i	-18%	18µM*	-3%
COC(=O)[C@@H]1CCCN1Cc1ccc2c(c1)CN(Cc1cccn1-c1ncccn1)CCO2	-9%	-3%	x	x
CC1(C)CC[C@]2(C(=O)O)CC[C@]3(C)C(=CC[C@@H]4[C@@]5(C)CC[C@H](O[C@@H]6O[C@H](C(=O)O)[C@@H](O)[C@H](O[C@@H]7OC[C@H](O)[C@H](O)[C@H]7O)[C@H]6O)C(C)(C)[C@@H]5CC[C@]43C)[C@@H]2C1	u	7.9µM*	150%	x
Clc1ccc2c(c1)CNc1c(ncnc1N1CCOCC1)O2	x	10µM*	23%	u
O=C(Nc1ccc(N2CCN(Cc3ccccc3F)CC2)cc1)c1ccc([N+](=O)[O-])o1	4µM*	u	-1%	2%
O=C(Nc1ccc(S(=O)(=O)Nc2nccs2)cc1)c1nn(-c2ccccc2)ccc1=O	x	x	-38%	u
CN1CCCCC1C(=O)N1CCC(Oc2cccc(CN3CCN(c4ccccn4)CC3)c2)CC1 (stereo not drawn)	-10%	-3%	x	x
Cc1cc(N(C)C)cc(C)c1C=O	-12%	-11%	x	x
On1onc2c3cc(-c4ccccc4)nc3ccc21	3.2µM*	u	-30%	-2%
COc1cc(CN2CCOc3ccc(CN4CCC(Oc5cccnc5)CC4)cc3C2)ccc1F	-17%	-10%	x	x
Cc1ccc(-n2cccc2/C=C2/NC(=O)N(CC(=O)Nc3cccc(C)c3)C2=O)cc1	-9%	-27%	32µM*	u
NC(=O)[C@@H]1CCCN1C(=O)CC1(c2cccc(F)c2)CC(=O)N(C2CCCC2)C1=O (stereo partly drawn)	-4%	2%	x	x
Cc1oc(-c2ccccc2NC(=O)C2CCC2)nc1CNC(=O)c1cccc(C(F)(F)F)c1	-5%	-5%	x	x
COC(=O)C1=C(c2ccc(-c3ccccc3)c(F)c2)C[C@@H]2CC[C@H]1N2C(=O)N1CCCC1	22µM*	u	182%	6%
O=[N+]([O-])c1ccc2c(c1)C=CC2	-13%	-10%	x	x
O=C(CCCC(=O)N/N=C\c1ccccn1)N/N=C\c1ccccn1	-3%	-7%	-10%	-2%
CCN(CC)S(=O)(=O)c1ccc(N2CCOCC2)c(NC(=O)c2ccccc2)c1	-14%	-9%	22%	-13%
C[C@]12CCC3C(CC[C@]4(O)CC(O)CC[C@@]34C=O)[C@]1(O)CCC2C1=CC(=O)OC1 (stereo partly drawn)	u	10µM*	x	x
